The campaign covered roughly 69,000 compounds. About 8,600 (12%) showed an effect of 50% or more. The sample holds strong results, similar compounds and a random draw of the others, so the mix is not that of the screen.
Each compound was assayed on Plasmodium berghei (assay: Screen against P. berghei liver stage (PbLuc), transformed with Luciferase, at 10uM). Settings: tested at 10 uM.
Assay type: functional, HepG2

SMILES | INHIBITION [%]
Cc1nc(C2CCCCN2C(=O)c2ccccc2)ncc1C(=O)N(C)C (stereo unspecified) | 28.4
c1ccc2sc(N3CCCC(Cn4cncn4)C3)nc2c1 (stereo unspecified) | 54.5
CCCc1nc(NCCOC)c2c(n1)c(C)nn2CC | 17
Cc1nnc(CN2CCCC2c2ccc(Cl)c(Cl)c2)o1 (stereo unspecified) | 21.5
Cc1nc(C)c(S(=O)(=O)NC(=O)c2sccc2C)s1 | 51.5
O=S(=O)(CCOc1ccc(F)cc1)Nc1cnn(CC(F)F)c1 | -6.85
CCCc1cc(N2CCC(NCCc3ccc(O)cc3)CC2)nc(C)n1 | 30.3
CC(=O)N1N=C(c2ccccc2)OC1C(=O)N(C)Cc1ccccc1 (stereo unspecified) | 24.3
COC1CCN(CC(=O)NCc2ccc(OCC(N)=O)cc2)CC1 | 2.45
CCCN1CCCC(O)(c2nc(C)c(COc3ccccc3)s2)CC1 (stereo unspecified) | 27.6
CNS(=O)(=O)c1ccc(CNC(=O)C2CCCN(C)C2)cc1 (stereo unspecified) | -34.8
CN(C)C(=O)N1CCN(Cc2ccccc2)[C@@H]2CS(=O)(=O)C[C@@H]21 | -33.2
CCc1cc(CNC(=O)N2CCC(Cc3cnn(C)c3)C2)on1 (stereo unspecified) | 3.1
COc1ccc(S(=O)(=O)Nc2cccnc2-n2cncn2)cc1C | 1.56
CN(C)CCN1CCC2(CC1)CN(Cc1cccnc1)C(=O)CO2 | 41.2
c1ccc(-c2ccc(C3CNCCO3)nc2)cc1 (stereo unspecified) | 84
Cn1c(NCC(O)c2ccc(F)cc2)c(C#N)c(=O)n(C)c1=O (stereo unspecified) | -60.8
Clc1cc(CN2CCCCC2Cn2cncn2)c2ncccc2c1 (stereo unspecified) | -9.83
COC(=O)c1sc(NCc2ccc(N3CCC(O)CC3)c(F)c2)nc1Cl | 91.2
Cc1cc(=O)n2ncnc2n1CC(O)c1cc(Cl)ccc1Cl (stereo unspecified) | 29.8
O=C(c1cccs1)N1CCCC(c2cc(C(F)F)n3ncnc3n2)C1 (stereo unspecified) | 40
Cc1ccc(-n2cc(C(=O)NCc3nnc4n3CCCCC4)nn2)cc1 | -21.2

SMILES | INHIBITION [%]
Cc1n[nH]c2nc(-c3ccccc3O)cc(C(=O)O)c12 | 7.09
COCC1c2c(cnn2C)CCN1Cc1ccc(C)o1 (stereo unspecified) | 34.4
CC(NC(=O)NCCn1ccnc1)c1ccc2c(c1)OCCO2 (stereo unspecified) | 31.8
O=C(Cn1cc(-c2ccccc2)cn1)N1CCNC1=O | -7.53
CCOc1ncccc1NC(=O)NC1CCN(S(C)(=O)=O)CC1 | 44.8
CCn1cc2c(n1)C(COCC1CC1)CN(C(=O)c1ccco1)C2 (stereo unspecified) | -78.9
Cc1cccc(OCCNC(=O)CN2CCN(C)CC2C)c1 (stereo unspecified) | -43.415
Cc1ncnc2c1CCN(Cc1cccs1)CC2 | -33
Cc1csc2c(C3CCN(CCOc4ccccc4F)CC3)nc(C)n12 | 54
CNc1cc(CNC(=O)c2ccnc(OC)c2)nc(-c2ccncc2)n1 | 32.3
CN(C)Cc1cc(=O)n2c(n1)CN(Cc1ccco1)CCC2 | 26.5
O=C(NCc1nn(-c2ccccc2)c2c1CCC2)N1CCCC(O)C1 (stereo unspecified) | -49.4
O=C(c1cccc(CNCC=Cc2ccccc2)c1)N1CCCC1 | 58.5
Cc1ccccc1C1CCN(CCNC(=O)CS(C)(=O)=O)C1 (stereo unspecified) | 36.9
Cc1ccc(OCCN(C)C(=O)CCCN2CCCC2=O)c(C)c1 | -12.6
O=C1OCC(CO)N1Cc1cccc(Cl)c1F (stereo unspecified) | 28.7
Cc1ccc(C(=O)CN2C(=O)c3ccccc3CS2(=O)=O)c(C)c1 | 65.3
CC1Oc2ccc(S(=O)(=O)NCCCn3ccnc3)cc2NC1=O (stereo unspecified) | 56.5
O=C(CCc1ccc(Cl)cc1)N[C@@H]1CC[C@@H](O)[C@@H]1O | 45.75
Fc1ccc(CN2CCC3(CC2)CC(c2cccnc2)CO3)cc1 (stereo unspecified) | 15.4
O=C1NC2(CCN(Cc3ccsc3)CC2)CC1c1ccncc1 (stereo unspecified) | 12.6
COc1ccnc(N2CCN(C(=O)Cc3ccn(C(C)C)n3)CC2)n1 | -47.6

SMILES | INHIBITION [%]
Cc1cccc(-c2ccc(C(=O)NCCN3CCOCC3)c(=O)[nH]2)c1 | 68.6
COc1cccc([C@@H]2N[C@H](c3nccs3)Cc3ccsc32)c1OC | 49.2
Cn1ccnc1NC[C@@H]1CCC[C@@H]2CN(Cc3nccs3)C[C@@H]21 | 29
N[C@H]1CN(C(=O)c2ccc(Cl)cc2O)C[C@@H]1C1CC1 | 61
c1ccc(-c2nnn3c2COC(CNCc2ccccn2)C3)cc1 (stereo unspecified) | 51.2
CCc1nc2c(c(NC3CC3)n1)CCN(C(=O)Cc1nonc1C)CC2 | 19.5
O=C(c1ccco1)N1C2CCC(O)(CC2)C1CN1CCOCC1 (stereo unspecified) | 17.7
O=C1COC2(COCCN(Cc3ccsc3)C2)CN1c1ccoc1 (stereo unspecified) | 12.4
COc1ccccc1C(=O)N(C)Cc1ncc(C)c(OC)c1C | -11.7
CCOCc1ccccc1NC(=O)NC1CCN(C2CCCC2)C1 (stereo unspecified) | 58.6
CC(C)C1CN(C(=O)c2cc(=O)[nH]c(=O)[nH]2)CCCN1CC1CC1 (stereo unspecified) | 74.8
CC1(C)CN(Cc2ccncc2)CCS1(=O)=O | 21.9
CC(C(=O)Nc1ccc(N2CCOCC2)nc1)n1cncn1 (stereo unspecified) | 53
COc1cccc(C(=O)N2CCN(C(=O)CCCc3cn[nH]c3)CC2)c1 | 65.6
CC1(C)OC(=O)N(CCCC(=O)c2ccc(F)cc2)C1=O | -4.12
CCOc1ccc(CCCC(=O)N2CC[C@H](NC(C)=O)C2)cc1C | 16
CCc1ccc(C(=O)N2CCN(CCO)CC2)o1 | -13.5
CN1CCN(C2COC3(CCN(c4ccc(C#N)cc4)CC3)C2)CC1 (stereo unspecified) | 39.5
O=C(NC1CC1)N1C[C@H]2CN(Cc3cccc(F)c3)C(=O)[C@H]2C1 | 60.2
CN(c1ncc(S(N)(=O)=O)s1)C1CCc2ccccc2C1 (stereo unspecified) | 65.6
O=C(c1ccc(-n2cnnc2)cc1Cl)N1CCCC2(CCNC2)C1 (stereo unspecified) | 35.1
Cc1ccc(N(C)S(=O)(=O)c2cc(C(=O)O)cs2)cc1 | 52.5

SMILES | INHIBITION [%]
Cc1nc(N(C)C)nc(C)c1NS(=O)(=O)c1ccc(F)cc1F | -7.81
CCn1nc(C)c2ncnc(NCCn3cccn3)c21 | -15
Cc1nc(NC(=O)CN2C(=O)c3ccccc3NC2C(C)C)sc1C (stereo unspecified) | 32.2
COc1ccc(C(O)CNC(=O)NCc2c(C)cc(C)[nH]c2=O)cc1 (stereo unspecified) | 16.9
CN(C)C(=O)CN1CCCC2(CCN(c3ccsc3)C2=O)C1 (stereo unspecified) | 40.4
COc1ccc(CN2CCC(c3cc(O)nc(C)n3)C2)c(OC)c1 (stereo unspecified) | -12.2
COCCC1COC2(CCN(C(=O)Cc3ccccc3)CC2)C1 (stereo unspecified) | 28.7
Cn1c(NCC(O)c2ccc(Cl)cc2)c(C#N)c(=O)n(C)c1=O (stereo unspecified) | 19.4
COC(=O)CCN1CCC(C(=O)c2cc(F)ccc2F)CC1 | 46.9
CN1CCCc2cc(-c3cncn3CC(=O)NC(C)(C)C)ccc21 | 18.3
CN1CCOCC2(CCCN(C(=O)c3ccc(-n4cccc4)cc3)C2)C1 (stereo unspecified) | 50.9
Cc1noc(C2CN(S(=O)(=O)C3CC3)Cc3ccnn3C2)n1 (stereo unspecified) | 34.6
CC(C)n1ccnc1CN1CCCN(C(=O)c2cscn2)CC1 | 54.9
CC(NCc1ccc(OCC(N)=O)cc1)c1ccc(Cl)cc1 (stereo unspecified) | 43.3
CC(NC1CCCC1)c1ccccc1-n1cccn1 (stereo unspecified) | -8.66
c1ccc2c(NC3CCc4ncnn4C3)ncnc2c1 (stereo unspecified) | 63.8
CCN(CC)S(=O)(=O)c1ccc(CNC(=O)N2CCC(C#N)CC2)cc1 | 45.7
CCc1ccc(-n2nnc(C(=O)O)c2-c2ccccn2)cc1 | 9.84
Cc1ccc(C(=O)O)c(N2CC(C)(C)[C@@](C)(O)C2)n1 | 16.2
CN(C(=O)c1cccc(Cl)c1)C1CCN(c2ccccn2)CC1 | 31.3
CC(C)(C)n1ncc2c1NC(=O)CSC2c1ccsc1 (stereo unspecified) | -14.7
CC(=O)N1CCCN(Cc2cc(F)cc(Br)c2)CC1 | 33.4

SMILES | INHIBITION [%]
O=C(c1cscn1)N1CC[C@@H]2[C@@H]1CCN2C1CCOCC1 | -23.1
CCc1noc(CCCC(=O)Nc2cc(C(F)(F)F)c[nH]c2=O)n1 | 29.8
O=C(NC1CCCC1)c1ccc(C2CCCNC2)nc1 (stereo unspecified) | -17.7
CCOCc1cnc2n1CCN(Cc1scnc1C)C2C (stereo unspecified) | 20.1
O=C(CC1CCC2(CC1)CCN(Cc1cccnc1)CC2)N1CC=CC1 | -4.32
COc1cccc(CN(C)Cc2cccc(C#N)c2)c1OC | -3.19
Nc1cc(-c2c[nH]nc2C2CCCN2S(=O)(=O)c2ccccc2)ccn1 (stereo unspecified) | 39.1
Cc1ccnn1CCCNC(=O)C1CCN(S(C)(=O)=O)CC1 | 77.7
Cn1nnc2c1CCN(C(=O)C1CCC1)C2COCCN1CCCC1 (stereo unspecified) | 19.5
Cc1nc(Nc2ncccn2)cc(C2CCCN2C)n1 (stereo unspecified) | 0.301
Cc1cnn(CC2CN(Cc3nc4ccccc4nc3C)CCO2)c1 (stereo unspecified) | 58
Cc1ccc2c(n1)N(C)CCN(Cc1ccco1)C2 | 3.88
Cc1cc(C)n(CC2CN(CC(=O)Nc3cccnc3)CCO2)n1 (stereo unspecified) | -14.3
COc1ccc(-c2noc(C3=NN(C)C(=O)CC3)n2)cc1OC | -17.8
CCC(=O)N(c1ccc(C(=O)OC)cc1C)C(C)C | 20.9
CNS(=O)(=O)c1ccc(CNC(=O)NCC2CCC2)cc1 | -75.2
Cc1ccc(S(N)(=O)=O)cc1C(=O)NC1CCCC1 | 12.2
CCN(CC)C(=O)CNS(=O)(=O)c1cc(Br)ccc1F | 23
